# From PubChem BioAssay
# Sampled rows, rich in hits. Any-hit rate of the full collection: about 11%.
# USP28 inh – human USP28 deubiquitinase inhibition | Q96RU2 | purified USP28, Ub-rhodamine cleavage fluorescence, 30 min | inhibition, % at 25 µM | hit rate 3% among 47,000 | AID 1645857
# USP17 block – blocks human USP17 ubiquitin-rhodamine cleavage. A8MUK1. AID 1645855. inhibition, % at 50 µM. hit rate 6.5% among 47,000. purified USP17, Ub-rhodamine cleavage fluorescence, 3 h
# Target sequence (A8MUK1 whole entry, looked up): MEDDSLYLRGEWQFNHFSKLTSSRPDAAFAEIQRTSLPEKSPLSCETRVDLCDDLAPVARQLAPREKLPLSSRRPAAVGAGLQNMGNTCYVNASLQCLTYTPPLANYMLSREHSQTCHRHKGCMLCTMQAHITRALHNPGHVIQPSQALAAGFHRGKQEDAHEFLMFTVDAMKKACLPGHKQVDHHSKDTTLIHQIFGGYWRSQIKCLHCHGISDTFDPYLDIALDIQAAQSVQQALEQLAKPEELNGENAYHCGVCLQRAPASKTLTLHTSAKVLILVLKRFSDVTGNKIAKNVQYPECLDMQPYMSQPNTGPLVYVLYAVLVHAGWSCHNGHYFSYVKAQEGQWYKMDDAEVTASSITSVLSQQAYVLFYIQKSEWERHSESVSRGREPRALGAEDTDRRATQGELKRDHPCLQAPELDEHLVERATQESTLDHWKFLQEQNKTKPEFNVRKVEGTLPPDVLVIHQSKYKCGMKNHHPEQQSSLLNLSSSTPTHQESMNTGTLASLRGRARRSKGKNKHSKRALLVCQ
# USP30 block – human USP30 deubiquitinase inhibition. Q70CQ3. purified USP30, Ub-rhodamine cleavage fluorescence. inhibition, % at 25 µM. hit rate 5.3% among 47,000. AID 1645860
# An asterisk follows results filed as active; i = inactive; . = not tested or not shown. Rule as the data show it: active = inhibition above about 30%; inactive = the rest.
SMILES,USP28 inh,USP17 block,USP30 block
COCC(=O)N1CC(c2ccnc(Nc3cc(C(F)(F)F)ccn3)n2)C1,10.6,10.5,20.8
COc1ccc(CCN(C)C(=O)COc2ncnc3ccccc23)cc1OC,-181.9,.,32.1*
COc1cccc(S(=O)(=O)N2Cc3c(CN4CCCCC4)nn(C)c3C2)c1,1.5,-19.3,-3.2
O=c1c2cccnc2n(Cc2ccccc2F)c(=O)n1CCc1ccccc1,18.9,-0.6,-1.7
COc1cccc(NC(=O)CCC(=O)N2CCOc3ccc(C)cc32)c1,1.3,-7.5,-3.4
Cc1oc2ncn3nc(C(C)Oc4cccc5ccccc45)nc3c2c1C (stereo not drawn),-9.2,32.5*,-143.7
CC1(C)Oc2ccccc2[C@H]2OCC3(CCN(C(=O)CCN4CCOCC4)CC3)C[C@@H]21,-1.3,-3.0,2.4
Cc1cc(/C=C2\C(=N)N3N=CSC3=NC2=O)c(C)n1-c1cccc(F)c1,-51.7,-29.0,-156.7
CCc1ccc(-c2nc(SC(C)C(=O)NC3CCCc4ccccc43)n[nH]2)cc1 (stereo not drawn),11.5,48.4*,39.6*
CN(C(=O)CC(=O)Nc1ccc2nc3n(c(=O)c2c1)CCCCC3)c1ccccc1Cl,-1.6,-19.8,-8.9
COc1ccccc1CNc1nccn(Cc2ccc(F)cc2)c1=O,23.7,11.6,12.4
COc1cccc(Nc2cc(C(=O)Nc3ccccc3)ccn2)c1,0.7,36.1*,9.6
COc1ccc(OC)c(NC(=O)c2ccc(-n3nnnc3SC)cc2)c1,16.4,80.0*,17.4
Cc1ccc(NC(=O)C2CCN(c3c(C(=O)N4CCCCC4)cnc4snc(C)c34)CC2)c(C)c1,-1.8,-14.3,-7.5
O=C(c1nc(-c2cccc3[nH]ccc23)no1)N1CCN(c2ccccc2)CC1,-12.8,0.3,-8.4
O=C(COc1ccc(Cl)cc1)Oc1ccc(-n2cnnn2)cc1,4.8,-0.7,15.5
COc1ccccc1CCNC(=O)Cc1cc(-c2ccc(F)cc2)on1,-10.8,18.3,-12.0
N#Cc1ccccc1-c1ccccc1C(=O)Nc1cccc(S(=O)(=O)N2CCCC2)c1,7.1,2.9,13.2
Cc1cccc(NC(=O)c2ccc3c(c2)N(S(C)(=O)=O)CC3)c1,5.9,1.9,7.3
COc1ccccc1NC(=O)COc1ccccc1-c1nnc(-c2ccccc2)o1,3.0,6.2,13.3
O=C(COC(=O)c1ccc(Cl)s1)c1ccc2[nH]c(=O)[nH]c2c1,6.0,41.8*,-26.0
Cn1cncc1C(=O)N[C@@H]1C[C@@H](Oc2ccccc2)[C@H](O)[C@H]1N1CCCC1,14.7,11.1,18.6
O=C([C@H]1C[C@@H]2CN(Cc3ccccc3)C[C@H]1O2)N1CCOCC1,0.0,0.0,-4.2
Cc1cc(=O)n(CC(=O)Nc2ccc(C)c(C)c2)c(N2CCCC2)n1,6.4,9.6,34.6*
CNC(=O)C1Cn2ccnc2C2(CCN(C(=O)Cc3ccccc3)CC2)O1 (stereo not drawn),-9.6,-22.8,-10.1
SMILES,USP28 inh,USP17 block,USP30 block
COCc1cc(C)nc2sc3c(c12)NCN(c1ccc(C)c(Cl)c1)C3=O,0.0,18.9,6.0
CC1Oc2ccccc2N(Cc2nc(-c3ccccc3)no2)C1=O (stereo not drawn),6.8,39.7*,2.9
Cc1ccccc1Cn1c(=O)c(C#N)c2n(c1=O)CCC2,-3.6,0.0,-47.0
O=C(c1cn(-c2cccc(Cl)c2)nn1)N1CCSCC1,-5.7,-2.4,-4.2
CN(C(=O)c1ccncc1)[C@H]1CC[C@@]2(C)C[C@H](c3ccccc3)C[C@](C)(O2)[C@@H]1O,80.8*,11.1,28.7
Cc1sc2nc(C(C)C)n(C3CCN(C(=O)C4CCCO4)CC3)c(=O)c2c1C (stereo not drawn),-4.4,-5.1,0.0
COc1ccc(CC(=O)Nc2ccc(N3CCOCC3)cc2)cc1,-1.7,2.9,-6.4
Cc1noc(-c2cc(=O)n(CC(=O)NCc3ccccc3)c3ccccc23)n1,6.1,53.4*,5.7
COCCn1c(=O)[nH]c2cc(C(=O)Nc3ccc(OC)c(Cl)c3)ccc2c1=O,2.0,10.0,21.9
CCOC(=O)N1CCN(c2ccc3c(cc2=O)[C@@H](NC(C)=O)CCc2cc(OC)c(OC)c(OC)c2-3)CC1,-1.0,3.0,-4.5
Oc1ccc(Br)cc1CNc1ccc(F)cc1,60.1*,52.9*,19.4
